Lassa entry inh: qHTS for Inhibitors of binding or entry into cells for Lassa Virus; Lassa virus pseudotype entry inhibition, cell reporter; Potency, µM (top dose mostly 37.9 µM), inactives show at the top dose activity change, negative = inhibition, hits mostly inhibitors; 1.2% of 300,000 active; AID 540256, 2011; calls by dose curve; tested in HEK293 cells; further: potency means the concentration at half of the fitted maximal effect; on the % scale 0 is the no-effect control and ±100 the full control effect; nearly all actives have a fitted effect of over 50% in size
HCV inhibitor: qHTS Assay for Inhibitors of Hepatitis C Virus (HCV) | 3.4% of 340,000 active | Potency, µM (series often up to 41.8 µM), without a hit: top-dose activity change, negative = inhibition, most hits filed as inhibitors | Huh7.5.1 HCVcc-Cre infection, luciferase reporter, 44 h; active means well fitted inhibition curve with a large enough effect; inconclusive means small, poorly fitted or top-dose-only effect, or another doubt; inactive means no such curve, though single readings can be large or run the other way; further: potency means the concentration at half of the fitted maximal effect; on the % scale 0 is the no-effect control and ±100 the full control effect
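Reporter virus HCVcc-Cre (~0.5 moi) infects cells exposed to compound; seeding density 1,000 cells/well with 4 h settling beforehand. Luminescence, 15 sec read, taken 44 h post-infection following a 15 min RT substrate incubation.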
Marburg entry inh: qHTS for inhibitors of binding or entry into cells for Marburg Virus; Potency, µM (top dose mostly 37.8 µM), for the others: top-dose activity change, negative = inhibition, actives largely listed as inhibitors; 1.8% of 300,000 active; Marburg virus pseudotyped entry inhibition, cell reporter; calls by dose curve; tested in HEK293 cells; further: potency means the concentration at half of the fitted maximal effect; on the % scale 0 is the no-effect control and ±100 the full control effect
Shiga inhibitor: A qHTS for Small Molecule Inhibitors of Shiga Toxin | Vero cells, Shiga toxin protein synthesis inhibition reporter | inhibition, % at 38.7 µM | 9.2% of 290,000 active | AID 2315, 2010; in the data active means inhibition mostly above about 28%, no sharp cut-off; inactive means mostly below about 43%; further: 0% is about no effect
Cycloheximide cs: Cycloheximide Counterscreen for Small Molecule Inhibitors of Shiga Toxin. max response, %. AID 2314, 2010. 12% of 300,000 active. cell reporter, cycloheximide protein synthesis inhibition counterscreen; in the data active means max response mostly above about 13%, no sharp cut-off; inactive means mostly below about 14%; further: read at 38.3 µM for the half of the compounds with a filed dose; 0% is about no effect
FMDV inh: High Throughput Screening for Foot and Mouth Disease Virus Antivirals. FMDV antiviral cell-based qHTS. 1.2% of 410,000 active. Potency, µM (series often up to 57.9 µM), for inactives: at the highest dose activity change, negative = inhibition, actives largely listed as inhibitors; calls by dose curve; tested in HEK293T cells; further: read-out not given here; potency means the concentration at half of the fitted maximal effect; on the % scale 0 is the no-effect control and ±100 the full control effect; nearly all actives have a fitted effect of over 45% in size
The depositor's hits bear a star; [ ] = dose if it differs, or a comment. Rows were chosen to be rich in hits. Some 13% of all compounds tested hit in one or more screens of this group.

What do the screens show for `CC(OC(=O)CNC(=O)c1ccc(F)cc1)C(=O)Nc1ccc(S(=O)(=O)N2CCOCC2)cc1` (stereo not given)?
HCV inhibitor: 5%; FMDV inh: -9%

How did COCc1cc(C)nc(SCc2nc3ccccc3c(=O)[nH]2)c1C#N do in these assays?
Lassa entry inh: -1%[46.1 µM]; HCV inhibitor: -27%; Marburg entry inh: inconclusive; Shiga inhibitor: -11; Cycloheximide cs: 7; FMDV inh: 0%

Results for O=Cc1c[nH]c2ncccc12 ?
HCV inhibitor: 0%; Shiga inhibitor: 12; Cycloheximide cs: 9; FMDV inh: -2%

Results for CCn1nnc(NC(=O)c2sc3ccccc3c2Cl)n1 ?
Lassa entry inh: inconclusive; HCV inhibitor: -3%; Marburg entry inh: inconclusive; Shiga inhibitor: 66*; Cycloheximide cs: 42*; FMDV inh: 17%

What do the screens show for `CCOC(=O)C1CCN(C(=O)CCS(=O)(=O)Cc2ccccc2)CC1`?
HCV inhibitor: 17%; Marburg entry inh: 0%[46.1 µM]; Shiga inhibitor: -3; Cycloheximide cs: -6; FMDV inh: 0%

What do the screens show for `CC(=O)N(c1ccccc1C)c1ccccc1C`?
Lassa entry inh: inconclusive; HCV inhibitor: 9%; Marburg entry inh: inconclusive; FMDV inh: 20%

What do the screens show for `O=C(COC(=O)c1ccc2c(c1)OCCO2)Nc1ccccc1C(F)(F)F`?
FMDV inh: 12%

Results for O=C1C(Cl)=C(N2CCCCCC2)C(=O)N1c1ccc(Cl)cc1 ?
HCV inhibitor: 4%; Shiga inhibitor: 18; Cycloheximide cs: 12*; FMDV inh: 31%

Results for O=C(NC1CCCCCCC1)c1ccc2c(c1)OCO2 ?
Lassa entry inh: -20%; HCV inhibitor: 1%; Marburg entry inh: -19%; Shiga inhibitor: 48*; Cycloheximide cs: 42*; FMDV inh: -21%

Results for Cc1ccc(Oc2ccc(NC(=O)c3ccco3)cc2)cc1 ?
Lassa entry inh: inconclusive; HCV inhibitor: -6%; Marburg entry inh: inconclusive; Shiga inhibitor: 99*; Cycloheximide cs: 67*; FMDV inh: 16%

Results for CCCCc1ccc(NC(=O)CC(C)C)cc1 ?
Lassa entry inh: -4%; HCV inhibitor: -13%; Marburg entry inh: inconclusive; Shiga inhibitor: 66*; Cycloheximide cs: 29*; FMDV inh: 74%

Results for COc1cc(/C=C2\CC/C(=C\c3cc(OC)c(OC)c(OC)c3)C2=O)cc(OC)c1OC ?
Lassa entry inh: -22%; HCV inhibitor: 13µM*; Marburg entry inh: inconclusive; Shiga inhibitor: -1; Cycloheximide cs: -4; FMDV inh: inconclusive

Results for O=C(N/N=C/c1cccnc1)c1sc2ccccc2c1Cl ?
Lassa entry inh: 16%[46.1 µM]; HCV inhibitor: -4%; Marburg entry inh: 13%[46.1 µM]; Shiga inhibitor: 17; Cycloheximide cs: 21*; FMDV inh: 26%

What do the screens show for `C/C(=N\NC(=O)c1ccc(O)cc1)c1cccc(NC(=O)c2ccc(Cl)cc2)c1`?
Lassa entry inh: inconclusive; HCV inhibitor: -23%; Marburg entry inh: inconclusive; FMDV inh: 2%

What do the screens show for `O=c1[nH]c2ccccc2n1CCCSCCCn1c(=O)[nH]c2ccccc21`?
Lassa entry inh: inconclusive; HCV inhibitor: inconclusive; Marburg entry inh: inconclusive; Shiga inhibitor: 16; Cycloheximide cs: 0; FMDV inh: 20µM*

What do the screens show for `COc1ccc([N+](=O)[O-])cc1NCC(=O)Nc1cc(S(=O)(=O)N2CCCCC2)ccc1C`?
HCV inhibitor: 11µM*; FMDV inh: -18%

What do the screens show for `O=C(O)c1cc(S(=O)(=O)N2CCCCCC2)ccc1Cl`?
Lassa entry inh: 12%; HCV inhibitor: 12%; Marburg entry inh: 10%; Shiga inhibitor: -15; Cycloheximide cs: -2; FMDV inh: 11%

How did Brc1c(CSc2nnc(-c3ccco3)o2)nc2ccccn12 do in these assays?
Lassa entry inh: inconclusive; HCV inhibitor: 17%; Marburg entry inh: 6%; Shiga inhibitor: 56; Cycloheximide cs: 22*; FMDV inh: 24%

Results for CCN(C(=O)c1ccc(C(C)(C)C)cc1)c1nnc(Cn2nnc3ccccc32)s1 ?
Lassa entry inh: inconclusive; HCV inhibitor: 1µM*; Marburg entry inh: inconclusive; Shiga inhibitor: -16; Cycloheximide cs: -2; FMDV inh: inconclusive

What do the screens show for `CCOC(=O)CSc1nc2ccc(N)cc2s1`?
Lassa entry inh: 2%; HCV inhibitor: -29%; Marburg entry inh: -20%; Shiga inhibitor: 60; Cycloheximide cs: 35; FMDV inh: 36%

How did O=C(COC(=O)CCCc1nc2ccccc2s1)NC(=O)NCc1ccco1 do in these assays?
Lassa entry inh: -26%[46.1 µM]; HCV inhibitor: 19%; Marburg entry inh: inconclusive; Shiga inhibitor: -2; Cycloheximide cs: 0; FMDV inh: -6%

Results for CCOc1cc(CNc2ccc(N3CCCCC3)cc2)cc(Br)c1OCC(=O)NC(C)(C)C ?
Lassa entry inh: -13%; HCV inhibitor: inconclusive; Marburg entry inh: -30%; Shiga inhibitor: 22; Cycloheximide cs: 14*; FMDV inh: 32µM*

Results for N/C(=N\OC(=O)CCCN1C(=O)c2ccccc2C1=O)c1ccccn1 ?
Lassa entry inh: inconclusive; HCV inhibitor: 12%; Marburg entry inh: 5%[46.1 µM]; Shiga inhibitor: -3; Cycloheximide cs: 1; FMDV inh: -10%

What do the screens show for `COC(=O)/C(=N/Nc1ccccc1)N1CCCc2ccccc21`?
Lassa entry inh: -18%; HCV inhibitor: inconclusive; Marburg entry inh: inconclusive; Shiga inhibitor: -3; Cycloheximide cs: 6; FMDV inh: -26%

How did N#Cc1cccc(NCC(=O)Nc2ccc3c(c2)OCCO3)c1 do in these assays?
Lassa entry inh: inconclusive; HCV inhibitor: -11%; Marburg entry inh: inconclusive; Shiga inhibitor: 63*; Cycloheximide cs: 27*; FMDV inh: 23%

How did CCOc1cc(/C=N\NC(=O)c2ccc(NC(=O)CC)cc2)ccc1OC(=O)c1ccccc1 do in these assays?
Lassa entry inh: 23µM*; HCV inhibitor: 11%; Marburg entry inh: inconclusive; Shiga inhibitor: 4; Cycloheximide cs: 1; FMDV inh: 17%

Results for CCc1ccc2nc(N3CCN(C(=O)C(C)(C)C)CC3)sc2c1 ?
HCV inhibitor: inconclusive; Shiga inhibitor: 55*; Cycloheximide cs: 23*; FMDV inh: inconclusive

What do the screens show for `Cc1noc(C)c1C1(O)CCCCCCCCCCC1`?
Lassa entry inh: -28%; HCV inhibitor: 2%; Marburg entry inh: inconclusive; Shiga inhibitor: -5; Cycloheximide cs: -1; FMDV inh: 0%

How did NCCCCCc1nnc(SCc2ccc(F)cc2)o1 do in these assays?
Lassa entry inh: 0%[46.1 µM]; Marburg entry inh: 5%[46.1 µM]; FMDV inh: 3%

Screens (PubChem BioAssay)
